Only some compounds are listed: those with a hit (about 1.9% of all), similar ones and a draw of the others.
DSG3 Ab inh – inhibitors of pemphigus antibody binding to DSG3, primary screen, biochemical, bead-based, flow cytometry, scFv-GFP; Desmoglein-3 (Homo sapiens), P32926; DSG3-coupled beads, scFv-anti-DSG3-GFP binding; active compounds read low; binding (percent of control), % at 10 µM; 310,000 tested, 0.48% active; AID 588358, 2011;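 active = binding more than 3 SD below its plate's average and above zero; inconclusive = below that plate limit but binding exactly zero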;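 also: hits lower antibody fragment binding to DSG3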
ATG4B inh – ATG4B protease inhibitors, primary screen, biochemical, fluorescence, uHTS; ATG4B cleavage of LC3-PLA2, NBD-HPC fluorescence, 1 h; inhibition, % at 8.33 µM; 340,000 tested, 0.51% active; in the data active = inhibition above about 40%
NSD2 inh – NSD2 histone methyltransferase inhibitors, primary screen, biochemical, AlphaScreen, single concentration, set 2. Histone-lysine N-methyltransferase NSD2 (Homo sapiens), O96028. NSD2 peptide methylation, 120 min. inhibition, % at 12.5 µM. 310,000 tested, 0.54% active
Target sequence (O96028 whole entry, looked up): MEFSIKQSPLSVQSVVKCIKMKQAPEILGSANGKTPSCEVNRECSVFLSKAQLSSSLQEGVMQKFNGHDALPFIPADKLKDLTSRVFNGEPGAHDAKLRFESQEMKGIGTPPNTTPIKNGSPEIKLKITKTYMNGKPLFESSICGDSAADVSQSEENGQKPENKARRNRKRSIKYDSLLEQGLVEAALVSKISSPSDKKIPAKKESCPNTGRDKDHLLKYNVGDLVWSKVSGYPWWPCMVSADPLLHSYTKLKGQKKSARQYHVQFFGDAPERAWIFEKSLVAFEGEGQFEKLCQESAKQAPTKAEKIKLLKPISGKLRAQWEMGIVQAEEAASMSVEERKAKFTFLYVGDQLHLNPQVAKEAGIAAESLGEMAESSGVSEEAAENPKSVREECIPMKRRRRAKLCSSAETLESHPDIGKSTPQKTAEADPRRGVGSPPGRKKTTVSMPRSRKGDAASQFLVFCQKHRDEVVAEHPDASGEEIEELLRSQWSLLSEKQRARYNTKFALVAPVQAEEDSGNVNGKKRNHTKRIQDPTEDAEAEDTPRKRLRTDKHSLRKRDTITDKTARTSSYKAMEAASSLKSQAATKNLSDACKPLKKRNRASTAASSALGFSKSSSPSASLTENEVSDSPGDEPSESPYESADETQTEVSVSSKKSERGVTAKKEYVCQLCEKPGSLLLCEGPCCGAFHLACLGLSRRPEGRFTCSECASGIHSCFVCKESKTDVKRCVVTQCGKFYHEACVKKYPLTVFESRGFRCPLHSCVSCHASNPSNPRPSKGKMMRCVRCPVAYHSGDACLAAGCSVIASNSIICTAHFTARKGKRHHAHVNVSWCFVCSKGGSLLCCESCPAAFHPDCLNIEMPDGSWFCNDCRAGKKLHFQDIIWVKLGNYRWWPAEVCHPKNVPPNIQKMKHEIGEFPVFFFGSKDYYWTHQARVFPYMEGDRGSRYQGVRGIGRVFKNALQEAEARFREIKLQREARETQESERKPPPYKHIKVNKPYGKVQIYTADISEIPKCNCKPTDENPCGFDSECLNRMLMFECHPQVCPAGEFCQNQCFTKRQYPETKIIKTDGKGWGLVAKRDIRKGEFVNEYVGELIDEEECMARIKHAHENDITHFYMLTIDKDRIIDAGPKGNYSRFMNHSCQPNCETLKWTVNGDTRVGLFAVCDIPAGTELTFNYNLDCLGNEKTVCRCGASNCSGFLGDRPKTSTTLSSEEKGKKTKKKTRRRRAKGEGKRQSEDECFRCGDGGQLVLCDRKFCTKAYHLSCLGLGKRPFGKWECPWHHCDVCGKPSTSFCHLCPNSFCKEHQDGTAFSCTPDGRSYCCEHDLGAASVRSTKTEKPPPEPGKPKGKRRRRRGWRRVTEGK
CaV13 FRET inh – Primary screen for inhibitors of IQ motif and Ca2+-dependent inactivation inhibitor domain binding in CACNA1D, Förster resonance energy transfer in living cells, … | HEK cells, CFP/YFP FRET ICDI-IQ, plate reader, 10 min; percent FRET-ratio fall versus neutral wells | inhibition, % at 12.3 µM | 340,000 tested, 0.098% active | AID 743397;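 active = mean replicate inhibition of at least 30% and at least 1% of replicates passing that level; inconclusive = only one of the two criteria is met; inactive = neither criterion is met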
Glyco luc inh – increase of ERlucT glycosylation luciferase signal, primary screen, N-linked glycosylation inhibitor project, D54 ERlucT cells, luminescence, set 2; D54 ERlucT glycosylation luciferase reporter, 24 h; percent of 100 nM tunicamycin response; reporter increase, % at 12.5 µM; AID 588692, 2011; 360,000 tested, 0.23% active;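 active = mean luciferase reporter signal, scaled so untreated is 0 and the glycosylation-blocking control 100, at or above a set limit in every replicate; inconclusive = mean reaches the limit but not every replicate does; inactive = mean below the limit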;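 also: luciferase carries N-glycosylation sites so blocking glycosylation raises the light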
Vif inh – HIV Vif self-association inhibitors, primary screen, imaging, HEK293T, single point | 340,000 tested, 0.35% active | HEK293T cells, Vif self-association by quenched fluorescence, 24 h | inhibition, % at 7.49 µM | AID 602346, 2012; in the data active = inhibition above about 50%, passing the limit was not always enough; inconclusive = no clear call, values can overlap the other calls; inactive = below about 31%
ATG4B conf – ATG4B protease inhibitors, retest, confirmation, biochemical, fluorescence, single concentration. inhibition, % at 8.33 µM. ATG4B protease fluorescent substrate cleavage assay. shares compounds with ATG4B inh. AID 504757, 2011. 320 tested, 92% active; in the data active = inhibition above about 39%
PLA2 counter – PLA2 enzyme inhibition, counter-screen for ATG4B inhibitor project, biochemical, single concentration, uHTS hits; inhibition, % at 8.33 µM; purified PLA2, NBD-C6-HPC fluorescence, 45 min; shares compounds with ATG4B inh; 1,600 tested, 66% active
Of the large screens only hits and unclear results are named; the others gave an inactive call (follow-up assays come after a bar, where shown). Rule as the data show it, unless noted: active = inhibition above about 50%; inactive = the rest.

CCOc1ccc(C=NNc2ccc(S(=O)(=O)Nc3ccccc3C(=O)O)cc2[N+](=O)[O-])cc1OC	none (no result: DSG3 Ab inh, CaV13 FRET inh)
Cc1ccc(-c2cc(C(=O)NCCCN3CCOCC3)no2)cc1	none (no result: NSD2 inh)
O=C1C(NS(=O)(=O)c2cccs2)=C(N2CCN(c3cccc(Cl)c3)CC2)C(=O)c2ccccc21	ATG4B inh 46 (no result: CaV13 FRET inh) | PLA2 counter 65
C#Cc1ccc([C@@H]2C=C(C(=O)O)O[C@H](OCC)[C@H]2CCCO)cc1	ATG4B inh 59 (no result: NSD2 inh) | PLA2 counter 72
CCCC[n+]1ccn(C2=C([O-])c3ccccc3C(=O)/C2=N\S(=O)(=O)c2ccccc2)c1	none (no result: DSG3 Ab inh)
CCN(CC(=O)NC1CC1)S(=O)(=O)c1ccccc1	none
S=C(Nc1ccc(Cl)cc1Cl)Nc1ccccc1Oc1ccccc1	ATG4B inh 72 (no result: CaV13 FRET inh) | PLA2 counter 79
COc1ccc(C)cc1S(=O)(=O)N(CC(=O)Nc1cccc([N+](=O)[O-])c1)c1ccccc1	ATG4B inh 84 | PLA2 counter 90
Cc1ccccc1NC(=O)CN1C(=O)S/C(=C\c2ccc(-c3cc(C(=O)O)ccc3C)o2)C1=O	ATG4B inh 42 | ATG4B conf 55 | PLA2 counter inactive
N#Cc1sc(C(N)=O)c(-c2ccccc2)c1-c1ccccc1	ATG4B inh 68 | PLA2 counter 66
CC1CC(C)CN(C(=O)COC(=O)c2ccc([N+](=O)[O-])o2)C1 (stereo not drawn)	none
COc1ccc(-c2csc(NC(=O)c3ccc(C(C)(C)C)cc3)c2C(=O)O)cc1	ATG4B inh 47 (no result: CaV13 FRET inh, Glyco luc inh, Vif inh) | PLA2 counter 53
S=C(Nc1cccc(Cl)c1)Nc1ccccc1Oc1ccccc1	ATG4B inh 86 (no result: DSG3 Ab inh) | PLA2 counter 88
Cc1ccc(CNC(=O)CN2CCC(C(N)=O)CC2)cc1	none (no result: DSG3 Ab inh, Glyco luc inh, Vif inh)
O=C(c1ccc(Cn2c(=S)[nH]c3ccccc3c2=O)cc1)N1CCN(c2ccccn2)CC1	ATG4B inh 47 (no result: NSD2 inh) | PLA2 counter 66
COC(=O)COc1ccc2occ(C(C)=O)c2c1	none (no result: NSD2 inh)
c1ccc(Cn2nnnc2C(c2cccs2)N2CCc3ccccc3C2)cc1 (stereo not drawn)	none (no result: NSD2 inh, CaV13 FRET inh, Vif inh)
O=C(Nc1nc2nc(-c3ccccc3)cc(-c3ccccc3)n2n1)c1ccco1	ATG4B inh 42 (no result: CaV13 FRET inh, Vif inh) | PLA2 counter 51
Clc1cccc(-c2nc(NCc3cccnc3)c3ccccc3n2)c1	ATG4B inh 64 | PLA2 counter 70
Cc1ccccc1C(=O)N/N=C/c1ccc([N+](=O)[O-])s1	none (no result: CaV13 FRET inh)
CCOC(=O)Nc1sc(NS(=O)(=O)c2ccccc2)nc1C	none
O=C(Nc1ccc(F)cc1)C1CC(=O)n2cnnc2N1 (stereo not drawn)	none
CSc1n[nH]c(NC2=CC(=O)CCC2)n1	Vif inh 59
CCOC(=O)c1cnc2ccc(Cl)cc2c1NCCN(C)C	none
COc1cc(C(N)=O)cc(Cl)c1OCc1ccccc1	ATG4B inh 60 | PLA2 counter 60
O=C1C2C3C=CC(C3)C2C(=O)N1/N=C/c1cn(Cc2ccc(F)cc2)c2ccccc12 (stereo not drawn)	ATG4B inh 48 | PLA2 counter 70
CC1=NN(c2ccc(C(=O)O)cc2)C(=O)/C1=C\c1ccc(OC(=O)c2cccs2)cc1	ATG4B inh 85 | PLA2 counter 70
Cc1[nH]n(C(N)=S)c(=O)c1N=Nc1ccc(Br)cc1	none
S=C(NCCSCc1ccc(Cl)c(Cl)c1)Nc1ccccc1	ATG4B inh 41 (no result: Vif inh) | ATG4B conf 64 | PLA2 counter inactive
CC(C)NC(=O)CN(C(=O)CCC(=O)Nc1nccs1)c1ccc2c(c1)OCO2	none
CCOc1cc(C(N)=O)cc(Cl)c1OCc1ccccc1	ATG4B inh 49 | PLA2 counter 71
Cc1nc2c(C(=O)NCCC(C)C)c[nH]n2c(=O)c1Cc1ccccc1F	ATG4B inh 51 (no result: CaV13 FRET inh, Vif inh) | PLA2 counter 63
CCOC(=O)C1CCCN(C2CC(=O)N(c3cccc(C)c3)C2=O)C1 (stereo not drawn)	none
CCc1ccccc1NC(=S)/N=C(\N)Nc1nc(C)c2cc(C)ccc2n1	ATG4B inh 80 | PLA2 counter 82
Cc1c(C(=O)N2CCCC2)oc2c1-c1nn(CC(=O)NCCCN3CCCCC3C)cc1CC2 (stereo not drawn)	none
CC1C(=O)Nc2ccc(S(=O)(=O)NCc3ccc(Cl)cc3)cc2NC1=O (stereo not drawn)	none (no result: NSD2 inh)
O=C(CSc1nnc(-c2ccc(Cl)cc2)n1Cc1ccco1)c1cccs1	none (no result: CaV13 FRET inh)
Cc1nc(N2CCN(C(=O)c3cccs3)CC2)c2c3c(sc2n1)CCCC3	ATG4B inh 78 (no result: CaV13 FRET inh) | PLA2 counter 86
COc1cccc(/C(O)=C2\C(=O)C(=O)N(c3ccccn3)C2c2ccccc2OC)c1 (stereo not drawn)	none (no result: DSG3 Ab inh)
S=C(NCCSCc1c(Cl)cccc1Cl)Nc1ccccc1	ATG4B inh 45 | PLA2 counter 50
COC(=O)c1ccccc1NC(=O)CSc1nncn1-c1cccnc1	none
Cc1cc(C)n(-c2nc3ccccc3nc2N2CCN(S(=O)(=O)c3ccc4ccccc4c3)CC2)n1	DSG3 Ab inh 89
Clc1ccc2c(c1)CNc1c(ncnc1N1CCOCC1)O2	none (no result: CaV13 FRET inh)
O=C(CSc1ncnc2sc3c(c12)CCCC3)c1ccco1	ATG4B inh 41 (no result: DSG3 Ab inh) | PLA2 counter 51
CCc1nc(SCC(=O)N2CCN(C(=O)c3ccco3)CC2)c2c3c(sc2n1)CCCC3	ATG4B inh 44 (no result: Vif inh) | PLA2 counter 64
